# STAT3 SMM = STAT3 binders, primary screen, biochemical, small molecule microarray, single point, set 2; Signal transducer and activator of transcription 3 (Homo sapiens), P40763; His-STAT3 binding, anti-His fluorescence; calls only; 17,000 tested, 0.2% active; AID 624138, 2012;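 active means compounds whose four printed spots each show fluorescence over background unusually high for their array block, chance value under 7%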
# mut p53 SMM = binders of human mutant p53, primary screen, biochemical, small molecule microarray, anti-GST fluorescence | small molecule microarray binding | calls only | 17,000 tested, 0.4% active | AID 624136, 2012;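 active means compounds whose four printed spots each glow above background more than chance allows, each with a p-value under 7%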
# p53 PUMA act = mutant p53 pathway re-activators, primary screen, cell-based, SW480, luciferase, single point, HTS. activation, % at 9.98 µM. SW480 PUMA-promoter luciferase, p53 mutant reactivation. 28,000 tested, 1.5% active. AID 624151, 2012; in the data active means activation above about 52%
# c-Myc SMM = binders of human c-Myc, primary screen, biochemical, small molecule microarray, anti-His fluorescence | Myc proto-oncogene protein (Homo sapiens), P01106 | His-c-Myc binding | calls only | 17,000 tested, 1.5% active | AID 624141, 2012;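 active means spot fluorescence over background with P-value below 7% in all four replicate spots, showing protein binding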;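 further: score is binary with 100 for all four spots passing and 0 otherwise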
# Target sequence (P01106 whole entry, looked up): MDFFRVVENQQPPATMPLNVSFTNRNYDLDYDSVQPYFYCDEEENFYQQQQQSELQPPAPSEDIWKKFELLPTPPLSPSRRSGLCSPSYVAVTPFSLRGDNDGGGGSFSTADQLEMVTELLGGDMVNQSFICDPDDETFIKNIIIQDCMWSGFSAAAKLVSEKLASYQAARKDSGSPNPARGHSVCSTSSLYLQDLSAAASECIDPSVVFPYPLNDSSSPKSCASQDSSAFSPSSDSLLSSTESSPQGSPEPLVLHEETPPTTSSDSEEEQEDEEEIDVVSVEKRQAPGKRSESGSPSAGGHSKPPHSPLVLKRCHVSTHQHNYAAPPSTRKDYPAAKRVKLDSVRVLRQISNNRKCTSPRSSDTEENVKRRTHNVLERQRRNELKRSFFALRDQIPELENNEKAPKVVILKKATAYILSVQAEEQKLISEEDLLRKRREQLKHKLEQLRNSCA
# NFkB SMM = binders of NF-kB p50 subunit, primary screen, biochemical, small molecule microarray, anti-His fluorescence | Nuclear factor NF-kappa-B p105 subunit (Homo sapiens), P19838 | anti-His fluorescence binding | calls only | 17,000 tested, 1.3% active | AID 624139, 2012;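 active means spot fluorescence over background significantly raised, with a chance value under 7% in all four replicate spots of the compound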;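 further: probe protein is his-tagged human p50 processed subunit at 1 µg/ml; raw spot fluorescence signals with no normalization applied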
# * = called active by the depositor; i = inactive; · = no result shown; + = active, no number. Rows were chosen to be rich in hits. Some 2.8% of all compounds tested hit in one or more screens of this group.
SMILES,STAT3 SMM,mut p53 SMM,p53 PUMA act,c-Myc SMM,NFkB SMM
COc1ccc(Cl)cc1NC(=S)NCCn1cc(Cl)cn1,i,i,-6,+,i
CC(=O)c1ccc(NC(=O)Cn2cnc3c(sc4nc5c(cc43)COC(C)(C)C5)c2=O)cc1,i,i,73*,i,i
Cc1cc(C)cc(OCC(=O)Nc2cccc(-c3nnc(-c4ccco4)o3)c2)c1,·,·,42,·,·
CCCn1c2ccccc2c2nnc(SCCN3CCCCC3)nc21,·,·,3,·,·
CC(Oc1ccc(Br)cc1)C(=O)Nc1ccccc1[N+](=O)[O-] (configuration not stated),·,·,10,·,·
O=C(Nc1sc2c(c1C(=O)NCc1ccco1)CCCC2)c1sc2ccccc2c1Cl,·,·,-47,·,·
COc1cc(NC(=O)COc2ccc(C(C)(C)C)cc2Br)c(OC)cc1Cl,·,·,21,·,·
COc1ccccc1N1CCN(C(=O)CN(c2cc(Cl)ccc2OC)S(C)(=O)=O)CC1,i,i,-18,i,i
COC(=O)CN(c1ccc2c(c1)OCCO2)S(C)(=O)=O,·,·,11,·,·
O=C(CSc1nnc(-c2ccccc2Cl)n1-c1ccccc1)N1CCc2ccccc21,·,·,15,·,·
C[C@@H]1CCCCO[C@H](CN(C)C(=O)CCC(F)(F)F)[C@H](C)CN([C@@H](C)CO)C(=O)c2cc(NC(=O)Cc3ccccc3)ccc2O1,i,i,-9,+,+
COc1cc2c(cc1OC)CN(C(=O)[C@@H]1[C@H]3C(=O)O[C@H](c4ccccc4)[C@H](c4ccccc4)N3[C@H](c3ccccc3OCCO)[C@@]13C(=O)Nc1ccc(C#CCNC(N)=O)cc13)CC2,i,i,·,i,+
N#Cc1cc2c(nc1SCC(=O)Nc1cc(C(F)(F)F)ccc1Cl)CCCCC2,·,·,5,·,·
Cc1cc(C)c(OCC(=O)Nc2c[nH]c(=O)[nH]c2=O)cc1C,·,·,-2,·,·
COc1ccc(S(=O)(=O)Nc2cccc3c2O[C@@H](CN(C)Cc2ccc(C(F)(F)F)cc2)[C@H](C)CN([C@H](C)CO)C3=O)cc1,+,i,10,i,i
O=C(CS(=O)(=O)c1ccc2ccccc2c1)c1cc2ccccc2oc1=O,i,i,-7,+,i
COCCSc1nnc(NC(=O)c2sc3ccccc3c2Cl)s1,i,i,67*,i,i
CCN(CC(=O)Nc1ccccc1C(F)(F)F)S(=O)(=O)c1ccc(C)cc1,·,·,13,·,·
O=C(NCc1ccccn1)Nc1ccccc1Cl,·,·,143*,·,·
COc1ccc(NC(=O)N(C)C[C@@H]2Oc3ncc(-c4cccc(C(F)(F)F)c4)cc3C(=O)N([C@H](C)CO)C[C@@H]2C)cc1,i,i,-3,i,i
CCCCOC(=O)c1cc2c(cn1)[nH]c1ccccc12,·,·,71*,·,·
COc1ccccc1OCC(=O)Nc1cccc(-c2nnc(-c3ccco3)o2)c1,·,·,62*,·,·
COC(=O)c1cc(Br)ccc1NC(=O)COc1ccc(C(C)(C)C)cc1,i,i,-9,+,i
COc1ccc(NC(=O)CSc2nc3sc4c(c3c(=O)n2-c2ccccc2)CCC4)c([N+](=O)[O-])c1,·,·,0,·,·
Cc1nc(SCC(=O)Nc2ccc(Oc3ccccc3)cc2)n[nH]1,·,·,8,·,·
SMILES,STAT3 SMM,mut p53 SMM,p53 PUMA act,c-Myc SMM,NFkB SMM
Cc1ccc(-c2noc(CCC(=O)NC(C)(C)C)n2)cc1,i,i,61*,i,i
O=[N+]([O-])c1ccc(NCCNCCO)cc1,i,+,-2,i,i
CNC[C@@H]1Oc2c(NC(=O)Nc3ccc4c(c3)OCO4)cccc2C(=O)N([C@@H](C)CO)C[C@@H]1C,i,i,·,i,i
CC1(C)CC[C@]2(C(=O)O)CC[C@]3(C)C(=CCC4[C@@]5(C)CC[C@H](O[C@@H]6O[C@H](C(=O)O)[C@@H](O[C@@H]7O[C@H](CO)[C@@H](O)[C@H](O)[C@H]7O)[C@H](O)[C@H]6O[C@@H]6O[C@H](CO)[C@@H](O)[C@H](O)[C@H]6O)C(C)(C)C5CC[C@]43C)C2C1 (some centres not stated),+,i,6,+,+
CC(=O)Nc1ccccc1C(=O)OCc1cccc(C(=O)c2ccccc2)c1,i,i,94*,i,i
CC(C)NC(=O)Nc1ccc2c(c1)C(=O)N([C@@H](C)CO)C[C@H](C)[C@@H](CN(C)S(=O)(=O)c1ccccc1)OCCCC[C@@H](C)O2,i,i,13,+,+
CC(C)NC(=O)Nc1ccc2c(c1)C(=O)N([C@H](C)CO)C[C@H](C)[C@@H](CN(C)S(=O)(=O)c1ccccc1)OCCCC[C@H](C)O2,i,i,9,i,i
COc1ccc(-c2nc3ccccc3s2)cc1NC(=O)COc1cccc(C)c1,·,·,66*,·,·
COC(=O)c1ccccc1NC(=O)COc1ccc(C(C)C)cc1Br,·,·,54*,·,·
COc1ccc2ncc3c(c2c1)-c1cc(Cl)ccc1OC3,·,·,69*,·,·
CCn1c(SCC(=O)O)nnc1-c1c[nH]c2ccccc12,·,·,3,·,·
COc1ccc(C(=O)NCc2occc2C(=O)O)cc1,·,·,2,·,·
C=CCN1Cc2ccccc2[C@H]2OC(c3ccc(OCCCO)cc3)=N[C@@]2(CC=C)C1=O,i,+,·,i,i
C[C@H](CO)N1C[C@H](C)[C@@H](CN(C)CC2CC2)Oc2c(NC(=O)Nc3ccc(C(F)(F)F)cc3)cccc2C1=O,i,i,9,i,i
O=C(c1ccc(F)cc1)n1nc(-c2ccc(Cl)cc2)nc1NCc1ccco1,·,·,150*,·,·
O=C1c2ccccc2C(=O)N1CCCSc1nccn1-c1cc(Cl)ccc1Cl,·,·,-5,·,·
CCn1cc(C(C)NC(=S)Nc2cccc([N+](=O)[O-])c2)c(C)n1 (configuration not stated),i,i,-2,+,i
NC(=O)NCC#Cc1ccc2c(c1)[C@]1(C(=O)N2)[C@H](C(=O)N2CCCCCCC2)[C@H]2C(=O)O[C@H](c3ccccc3)[C@H](c3ccccc3)N2[C@@H]1c1ccc(O)cc1,i,+,·,+,i
CS(=O)(=O)N(CC(=O)O)c1ccc(Cl)cc1,·,·,-10,·,·
CN(CC(=O)Nc1ccc([N+](=O)[O-])cc1)S(=O)(=O)c1cc(Cl)ccc1Cl,·,·,-2,·,·
Cc1cc(C)c(S(=O)(=O)N(C)CC(=O)Nc2ccc(F)c(Cl)c2)c(C)c1,·,·,-6,·,·
CCOc1ccccc1CNCCN1CCOCC1,i,i,5,+,i
O=C(NCCCO)C(=O)NCC1COc2ccccc2O1 (configuration not stated),i,i,15,i,i
CC1(C)Cc2c(sc3c2c(=O)n(Cc2ccccc2)c2nnc(SCC(=O)c4ccc(Br)cc4)n32)CO1,i,i,-7,i,i
CCc1ccccc1OCC(=O)Nc1cc(OC)ccc1OC,·,·,93*,·,·
SMILES,STAT3 SMM,mut p53 SMM,p53 PUMA act,c-Myc SMM,NFkB SMM
C[C@@H]1CCCCO[C@@H](CN(C)C(=O)CCC(F)(F)F)[C@H](C)CN([C@@H](C)CO)C(=O)c2cc(NS(=O)(=O)c3ccccc3)ccc2O1,i,i,-12,+,+
COc1ccc(NC(=O)CSc2nnc(C)s2)c([N+](=O)[O-])c1,·,·,2,·,·
O=S(=O)(Cc1ccc(Cl)cc1)NCc1ccccn1,i,i,3,i,i
CC(C)(C)Sc1nc2ccccc2[nH]c1=S,·,·,-9,·,·
COc1cc(/C=C/c2cc(O)cc(O)c2)ccc1O[C@@H]1O[C@H](CO)[C@@H](O)[C@H](O)[C@H]1O,i,i,66*,i,i
COc1ccc2c(=O)cc(-c3ccccc3)oc2c1,i,i,81*,i,i
O=[N+]([O-])c1cccc(CN(CCO)Cc2ccccc2)c1,i,i,-1,i,i
CC(=O)O[C@@]1(C)C[C@@H](O)[C@@H]2C=CO[C@@H](O[C@@H]3O[C@H](CO)[C@@H](O)[C@H](O)[C@H]3O)[C@@H]21,i,i,-2,i,i
COc1ccccc1C(=O)CSc1nnc(-c2ccccc2Cl)n1-c1ccccc1,·,·,6,·,·
O=C(CSc1nnc(-c2cccc(Cl)c2)n1-c1ccccc1)Nc1ccccc1-c1ccccc1,·,·,-55,·,·

# From PubChem
